These results are taken from PMC5540273 (PLoS ONE, 2017).

Among the test systems are ERN1; FER; FES; FGFR1; FGFR2; FGFR3; FGFR4; FGR.
Holding throughout (conditions): concentration: 1 μM, replicates: in singlicate; n = 1
A further test deals with T1, ERK8.
T1 construct: gene MAPK15

In a further test the test system is T2, FAK.
T2 construct: gene PTK2
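Further: KINOMEscan kinase panel screen.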

On to `Fc1ccc(-c2nn3cccc(F)c3c2-c2ccncc2)cc1` [GW475620], for which the “%Inh” value is recorded as 15% with ERK8; 0% in the test on ERN1; 1% with FAK; 17% in the test with FER; 0% with FES; 23% in the test on FGFR1. Moreover, the “%Inh” value with FGFR2 was found to be 25%; in the test with FGFR3, 6%; with FGFR4, 0%; in the test on FGR, 15%.
In the case of `COc1ccc(Nc2nccc(N3CCC(NC(=O)c4cc5ccccc5s4)C3)n2)cc1` (centres unmarked) [GSK1379738], the “%Inh” value in the test on ERK8, with ERN1, in the test on FAK, with FER, in the test on FES and with FGFR1 was 0% throughout. Also, the “%Inh” value is listed as 0% with FGFR2, 2% in the test on FGFR3, 4% with FGFR4 and 15% in the test on FGR.
With `COc1cccc(NC(=O)Nc2ccc(C)c(-c3ccc(C(=O)Nc4ccncc4)cc3)c2)c1` [GSK1398474], the “%Inh” value is 1% in the test on ERK8; 1% with ERN1; 13% with FAK; 42% in the test on FER; 12% in the test with FES; 9% in the test with FGFR1. For the same molecule, the “%Inh” value in the test on FGFR2 was 0%; with FGFR3, 28%; in the test with FGFR4 it was 3%; with FGR it was 32%.
Regarding `COc1ccc2cc(-c3nc(-c4ccccc4C(C)C)[nH]c3-c3ccncc3)ccc2c1` [SB-660566], the “%Inh” value is 0% in the test on ERK8; 14% in the test on ERN1; 0% with FAK; 0% in the test on FER; 0% in the test with FES; 0% in the test on FGFR1. Besides, the “%Inh” value with FGFR2 was 12%; in the test on FGFR3 it was 13%; in the test with FGFR4 it was 20%; with FGR it was 21%.
Regarding `CNc1cc(-c2ccc3c(N)n[nH]c3c2)nc(N)n1` [GSK2224810], the “%Inh” value in the test on ERK8 came out at 0%; in the test with ERN1, 0%; in the test on FAK, 0%; in the test with FER, 19%; in the test with FES it was 9%; in the test with FGFR1, 0%. In addition, the “%Inh” value in the test with FGFR2 is recorded as 0%; in the test on FGFR3 it was 28%; in the test on FGFR4, 7%; in the test on FGR, 24%.
In the case of `CC(=O)c1cccc(NC(=O)NC2CCN(c3ccnc(Nc4ccc(F)cc4)n3)C2)c1` (centres unmarked) [GSK1379710], the “%Inh” value was 0% in the test on ERK8; 19% in the test with ERN1; 0% in the test with FAK; 3% in the test with FER; 0% in the test on FES; 0% in the test on FGFR1. The “%Inh” value in the test on FGFR2 is 0%; with FGFR3, 6%; in the test on FGFR4, 11%; in the test on FGR, 0%.
Regarding `O=C1NC(=O)C(c2ccc(Cl)cc2)=C1Nc1cccc(Cl)c1` [SB-317651], the “%Inh” value was found to be 10% with ERK8; 3% in the test with ERN1; 0% with FAK; 0% in the test on FER; 0% with FES; 0% in the test on FGFR1. The “%Inh” value is 0% in the test on FGFR2, 4% with FGFR3, 0% in the test on FGFR4 and 0% with FGR.
With `O=C1NC(=O)C(c2ccc(Cl)cc2)=C1Nc1ccc(O)cc1` [SB-340867], the “%Inh” value in the test on ERK8 stood at 29%; in the test with ERN1 it was 0%; in the test with FAK, 0%; with FER, 4%; with FES, 0%; with FGFR1, 0%. In addition, the “%Inh” value was 0% with FGFR2, 0% in the test on FGFR3, 0% with FGFR4 and 12% in the test on FGR.
On to `Cc1ccc(NC(=O)Nc2ccccc2)cc1-c1ccc(C(=O)Nc2ccncc2)cc1` [GSK1398471], for which the “%Inh” value with ERK8 worked out at 0%; with ERN1, 0%; in the test with FAK, 0%; in the test with FER, 20%; with FES, 20%; in the test with FGFR1, 0%. The “%Inh” value is on record as 0% with FGFR2, 18% in the test on FGFR3, 13% in the test on FGFR4 and 34% in the test with FGR.
In the case of `CC(=O)c1c(C)c2cnc(Nc3ccn(C)n3)nc2n(C2CCCC2)c1=O`, the “%Inh” value in the test on ERK8 is 17%; in the test on ERN1 it was 0%; with FAK, 0%; in the test on FER, 9%; in the test on FES, 0%; in the test with FGFR1, 0%. The “%Inh” value in the test with FGFR2 is 0%; with FGFR3 it was 0%; in the test on FGFR4, 11%; in the test on FGR it was 0%.
With `O=C(Nc1n[nH]c2nc(-c3ccco3)c(Br)cc12)C1CCN(Cc2ccccc2)C1.O=C(O)[C@H](O)[C@@H](O)C(=O)O` (centres unmarked) [SB-742034], the “%Inh” value came out at 2% in the test on ERK8; 19% with ERN1; 4% with FAK; 0% in the test with FER; 0% with FES; 23% in the test on FGFR1. Moreover, the “%Inh” value in the test with FGFR2 is 0%; in the test on FGFR3 it was 0%; in the test on FGFR4, 10%; with FGR it was 6%.
Turning to `COc1ccc(-c2coc3ccc(-c4nnc(C)o4)cc23)cc1`, the “%Inh” value in the test on ERK8 worked out at 0%; in the test with ERN1, 0%; in the test on FAK it was 0%; in the test on FER, 0%; in the test on FES it was 22%; with FGFR1 it was 0%. For the same molecule, the “%Inh” value in the test on FGFR2 amounted to 4%; in the test with FGFR3, 4%; with FGFR4 it was 0%; in the test with FGR, 36%.
As to `CNCc1ccc2nc(NC(=O)c3ccc(C(C)(C)C)cc3)cn2c1`, the “%Inh” value is 2% in the test on ERK8; 9% in the test on ERN1; 3% in the test with FAK; 1% with FER; 1% with FES; 0% in the test on FGFR1. Moreover, the “%Inh” value with FGFR2 was 0%; in the test with FGFR3 it was 6%; with FGFR4, 0%; in the test on FGR, 0%.
In the case of `Cn1cnc2c(N)ncnc21` [SKF-97623], the “%Inh” value in the test with ERK8 worked out at 12%; in the test with ERN1, 0%; in the test on FAK it was 0%; in the test with FER, 0%; in the test on FES it was 0%; in the test on FGFR1 it was 0%. In addition, the “%Inh” value in the test on FGFR2 came out at 0%; in the test on FGFR3, 0%; in the test with FGFR4, 0%; in the test with FGR, 51%.
`COc1ccc(Nc2nccc(-c3ccc(NC(=O)c4cc5cc(F)ccc5[nH]4)cc3)n2)cc1` [GSK1229496]: the “%Inh” value is 0% with ERK8; 0% in the test with ERN1; 0% in the test on FAK; 16% with FER; 15% in the test with FES; 0% in the test on FGFR1. In addition, the “%Inh” value in the test on FGFR2 was 19%; in the test on FGFR3, 9%; in the test with FGFR4 it was 0%; with FGR it was 10%.
As to `CCn1c(-c2c(N)noc2C)nc2cnccc21` [SB-737856], the “%Inh” value is given as 41% in the test on ERK8; 15% in the test with ERN1; 0% in the test with FAK; 3% in the test with FER; 42% in the test with FES; 0% in the test on FGFR1. Also, the “%Inh” value is listed as 28% in the test on FGFR2, 37% in the test with FGFR3, 11% with FGFR4 and 61% with FGR.
Consider `Cc1cnc(N)c(/C=C/c2cncc(C(=O)NCCc3ccc(Cl)cc3Cl)c2)c1.Cl` [GSK190937], for which the “%Inh” value in the test on ERK8 is 0%; in the test on ERN1, 0%; in the test on FAK it was 0%; in the test on FER, 4%; in the test with FES, 0%; in the test with FGFR1, 0%. Moreover, the “%Inh” value is 9% in the test with FGFR2, 13% in the test on FGFR3, 6% in the test on FGFR4 and 17% in the test with FGR.
